High-throughput results from PubChem.
Shown is part of a subset that was picked to be rich in hits.
CBX7 AlphaScr – CBX7 inhibition, primary AlphaScreen; AlphaScreen His6-CBX7 / biotin-H3K27me3 peptide binding; hits give low values; 66,000 tested, 1.1% active; AID 1224903; O95931; normalised signal (fraction of DMSO) (concentration not given with the values); in the data active = normalised signal below about 0.5
Target sequence (O95931 whole entry, looked up): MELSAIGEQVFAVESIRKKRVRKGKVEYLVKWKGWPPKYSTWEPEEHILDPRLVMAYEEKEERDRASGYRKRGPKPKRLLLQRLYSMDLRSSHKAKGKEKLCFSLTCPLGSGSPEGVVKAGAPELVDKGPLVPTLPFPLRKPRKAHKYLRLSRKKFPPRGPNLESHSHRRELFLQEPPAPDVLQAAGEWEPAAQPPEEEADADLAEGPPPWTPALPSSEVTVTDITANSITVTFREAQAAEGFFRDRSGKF
Hits are given with their value; - = inactive; ! = not active in a repeat.

SMILES	CBX7 AlphaScr
COc1cccc(CNc2ccc3c(c2)nc(C)n3C)c1	-
Cc1c(-c2ccccc2)nc2sc3c(c2c1N)CCCC3	0.47
CCCCN(CCCC)CCNC(=O)C1CCN(C(=O)c2cc3sccc3n2C)CC1	-
CCOC(=O)Cn1c(=O)c(-c2ccccc2NCc2ccccc2)nc2ccccc21	-
CCC(C(=O)N1CCN(c2ccccc2F)CC1)n1ncc2ccccc21 (stereo not given)	-
COC(=O)c1c[nH]n2c(NCCc3ccccc3)c(-c3ccc(C)cc3)nc12	-
O=C(NCCC1=CCCCC1)c1cc(=O)[nH]c2ccc(S(=O)(=O)N3CCCC3)cc12	-
Cn1nc(-c2ccc(C(=O)NCc3ccccc3)cc2)c2ccccc2c1=O	-
Cc1ccc(C(=O)Nc2ccc3c(c2)ncn3-c2ccccc2)cc1	-
CC1CCCCN1CCNC(=O)c1cc(=O)[nH]c2ccc(S(=O)(=O)N3CCCCC3C)cc12 (stereo not given)	-
O=C(Cn1c(SCc2ccccc2F)nc2ccncc21)N1CCCCCC1	-
Cc1ccc(-c2csc(Nc3ccc(Cl)cc3)n2)cc1C	0.31!
CCCC(=O)NCCc1nc2ccccc2n1CC(C)C	-
O=C(CN1C(=O)COc2ccc(Cl)cc21)NCc1ccc(F)cc1	0.42
Cc1nc(C)c(-c2csc(Nc3cccc(C(=O)O)c3)n2)s1	-
CC(C)c1ccc(CNc2ccc3oc(-c4ccccc4)nc3c2)cc1	-
Cc1ccc(S(=O)(=O)c2nc(-c3ccccc3C)oc2N2CCCCCC2)cc1	-
COc1ccc(C(NC(=O)CCc2ccccc2)c2ccc3cccnc3c2O)cc1OC (stereo not given)	0.039
COc1ccccc1-c1nnc(NC(=O)c2ccc(S(=O)(=O)N3CCCC(C)C3)cc2)o1 (stereo not given)	-
COc1ccc(-c2nc3sccn3c2Nc2ccc3c(c2)OCO3)cc1	0.47
CCN1C(=O)CSc2ccc(C(=O)NCCc3ccc(Cl)cc3)cc21	-
CC(C)C(=O)NC(c1cccs1)c1cc(Cl)c2cccnc2c1O (stereo not given)	-
CCCC(=O)NC(c1ccc(OC)cc1)c1cc(Cl)c2cccnc2c1O (stereo not given)	-
CCc1ccc(NC(=O)c2cc(-c3ccc(OC)c(OC)c3)on2)cc1	-
COc1ccc(-c2cc3ccccc3n2CC(O)CN2CCCCC2C)cc1 (stereo not given)	-
SMILES	CBX7 AlphaScr
COc1ccc(OCC(=O)Nc2ccc3oc(-c4cccc(Cl)c4)nc3c2)cc1	-
COc1nnc(-c2ccc(N3CCOCC3)c(NS(=O)(=O)c3ccc(C)cc3)c2)c2ccccc12	-
O=C(Nc1cccc(Br)c1)c1cnc2sccn2c1=O	-
CCN(CC)CCn1c2ccccc2n2cc(-c3ccc(OC)c(OC)c3)nc12	-
CCCCN(CCCC)S(=O)(=O)c1ccc(C(=O)Nc2ccc3sc(C)nc3c2)cc1	-
O=C(Nc1ccc(Cc2ccncc2)cc1)c1ncn[nH]1	0.058
CN(C)S(=O)(=O)c1ccc(C(=O)Nc2nnc(-c3ccc(Cl)s3)o2)cc1	0.22
O=C(c1n[nH]c(=O)c2ccccc12)N1CCN(c2ccccn2)CC1	-
Cc1ccccc1NC(=O)c1cnc(Nc2nc3ccccc3o2)nc1C	0.17
Cc1ccc(-n2nc3c(c2NC(=O)c2cccc(F)c2)CS(=O)(=O)C3)cc1	-
COc1ccc(-c2noc(N(C)CC(=O)Nc3ccccn3)n2)cc1	-
O=C(NCc1ccc2c(c1)OCO2)[C@@H](c1ccccc1)N1Cc2ccccc2C1=O	-
Cc1sc2ncnc(Oc3cccc(C(F)(F)F)c3)c2c1C	-
CCC(C)NC(=O)c1ccc2c(c1)N(Cc1ccccc1)C(=O)c1ccccc1S2=O (stereo not given)	-
Cc1ccc(C(NC(=O)CC(C)C)c2ccc3cccnc3c2O)cc1 (stereo not given)	-
CC(C)NC(=O)CCc1cn(Cc2ccccc2)c2ccccc12	-
COc1ccc(-c2cn(-c3ccc(F)cc3)c(SCC(=O)Nc3cccc(Cl)c3)n2)cc1OC	-
CC(=O)Nc1ccc(Oc2cc([N+](=O)[O-])cc3c2C(=O)Nc2ccccc2O3)cc1	-
CCCCn1cnc2cc(NCc3ccccc3Cl)ccc21	0.22
COc1cccc(Nc2nc(-c3ccc(Cl)c(Cl)c3)cs2)c1	0.44
Cc1ccc(S(=O)(=O)Nc2cccc3cccnc23)cc1	0.085
COc1cc(-c2nc(Nc3ccc(F)cc3F)c3ccccc3n2)cc(OC)c1OC	-
CCN(CC)S(=O)(=O)c1ccc(C(=O)Nc2nnc(COC)o2)cc1	0.024
COc1ccc(-c2ccc(=O)n(CC(=O)Nc3ccc(C)c(F)c3)n2)cc1	-
O=S(=O)(c1ccc(F)cc1)N(CCCN1CCOCC1)Cc1cccs1	-
SMILES	CBX7 AlphaScr
C=CCN(CC=C)S(=O)(=O)c1ccc(C(=O)Nc2nnc(-c3ccc(Cl)s3)o2)cc1	0.37
COC(=O)c1cccnc1-n1c(=O)c2cccnc2n(CC(=O)Nc2ccccc2OC)c1=O	-
Cc1sc2nc(Cc3ccccc3)nc(Nc3ccccc3F)c2c1C	-
COc1ccc(C(NC(=O)CCc2ccccc2)c2ccc3cccnc3c2O)cc1 (stereo not given)	0.082
O=C(c1cc(-c2ccncc2)nc2ccccc12)N1CCN(c2ccccn2)CC1	-
CCN(CC)C(=O)c1ccccc1NC(=O)c1cccc(S(=O)(=O)N2CCCCCC2)c1	-
CCOC(=O)c1[nH]cnc1C(=O)Nc1ccc(Br)cc1	-
COc1ccc(C(=O)Nc2nc3ccc(S(N)(=O)=O)cc3s2)cc1	-
O=C(Nc1ccc(Br)cc1)c1nc[nH]c1C(=O)O	0
Cc1ccc(Nc2c(-c3ccccc3)nc3ccccn23)cc1	-
CCc1ccc(NC(=O)C(NS(=O)(=O)c2ccc3c(c2)CCC(=O)N3)c2ccccc2)cc1 (stereo not given)	-
CCOC(=O)c1c(C)n(C)c2ccc(OCC(O)Cn3c(Cc4ccccc4)nc4ccccc43)cc12 (stereo not given)	-
O=C(CC1(O)C(=O)N(CCc2ccccc2)c2ccc(Br)cc21)c1ccccc1 (stereo not given)	-
CC1CCc2oc3ccc(NS(=O)(=O)c4cc(Cl)ccc4Cl)cc3c2C1 (stereo not given)	-
Cc1cccc(C)c1Nc1c(-c2ccccn2)nc2c(C)cccn12	-
O=C(CCCN1C(=O)c2cccnc2C1=O)Nc1ccc(Cl)c(C(F)(F)F)c1	-
COC(=O)c1c[nH]n2c(NC3CCCCC3)c(-c3ccc(Cl)cc3)nc12	-
COc1ccc(-c2cc(-c3ccc(F)cc3)nc(N3CCCCC3)n2)cc1	-
Cc1ccc(CNC(=O)CN2C(=O)COc3ccc(Cl)cc32)cc1	-
O=C(NCc1ccc(F)cc1)[C@H](Cc1ccccc1)N1Cc2ccccc2C1=O	-
CCOc1ccc(Nc2nnc(C(C)(C)C)c(=O)[nH]2)cc1	-
O=C(Nc1ccccc1Cl)c1nc2c(nnn2Cc2cccc3c2OCCO3)c(=O)[nH]1	-
COc1ccc(CNc2ccc3c(c2)ncn3C)cc1OC	-
COc1ccc(C(NC(=O)CC(C)C)c2ccc3cccnc3c2O)cc1OC (stereo not given)	0.061
O=C(c1cnc(N2CCN(c3ncccn3)CC2)c2ccccc12)N1CCN(c2ccccn2)CC1	-
SMILES	CBX7 AlphaScr
COc1ccc(-c2nc(C(=O)NC(C)CCc3ccccc3)c(C)o2)cc1OC (stereo not given)	-
CC(C)C(=O)Nc1cccc(-c2nc3ccccc3s2)c1	-
O=C(CCc1cn(Cc2ccccc2)c2ccccc12)Nc1n[nH]c(C(F)(F)F)n1	-
Cc1nc2cc(-c3cccc(F)c3)nn2c(C)c1CCC(=O)Nc1ccc(F)cc1	-
CCOC(=O)c1ccc(Nc2nnc(C(C)(C)C)c(=O)[nH]2)cc1	0.5
COc1ccc(N2Cc3cccc(C(=O)NC4CCCC4)c3C2=O)cc1	-
CCCCn1cnc2cc(NCc3ccc(OCC)cc3)ccc21	-
Cc1c(-c2ccccc2)nc2sc3c(c2c1N)CCCCC3	-
